Data published in PubChem BioAssay (NCI).
About 83,000 compounds went through this panel and 20% of them were active in at least one assay; those are over-represented in the sample as a whole.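 Assay: single dose, 48 h. Readout: percent growth (0 = no net growth; negative = cell death). Active: <10.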 A number with no mark means an inactive call. Active and inactive are the calls of the source.

test system: MDA-MB-468 breast; experiment: NCI-60 one-dose screen, 48 h (100 = growth as untreated, 0 = no growth, -100 = all killed); conditions: 10 µM unless noted

SMILES | growth
COC(=O)[C@H]1[C@@H](O)[C@@]2(O)c3c(OC)cc(OC)cc3O[C@@]2(c2ccc(OC)cc2)[C@@H]1c1ccccc1 | -16.5% (active)
CC(C)C1c2ccc(O)cc2Oc2nc(N)c(C#N)c(N)c21 (stereo unspecified) | 90%
Cn1cc(-c2csc(-c3cn(CCCCN4CCOCC4)c4ccc(F)cc34)n2)c2cccnc21 | 65%
N#CC1=C(N)Oc2cc3c(cc2C1c1cccs1)OCO3 (stereo unspecified) | 6.33% (active)
Cc1cc[c-]cc1.Fc1c[c-]c(-c2ccccn2)c(F)c1.[Pt+2].c1ccc([PH+](c2ccccc2)c2ccccn2)cc1 | 51%
COc1cc(C=Nc2cccc(Br)c2)ccc1N(CCCl)CCCl | -18.8% (active)
CCCC(=O)O[C@@H]1C[C@H]2C[C@@H](O[C@@H]3O[C@@H](C)[C@@H](O)[C@@H](O)[C@H]3OC)C[C@@H](C[C@@H](C)/C=C/C=C\C[C@@H]3O[C@@H](C[C@@H]3C)[C@@H](O)C[C@H]3C[C@@]1(O)C(=O)O3)O2 | -6.3% (active)
CN1CC(=O)N(O)C1(C)c1cccnc1 (stereo unspecified) | 94.8%
NC(=O)NC(=O)CI | 83.7%
O=[N+]([O-])/C=C/c1ccc(Cl)cc1[N+](=O)[O-] | -55.9% (active)
CCCCCCCCCCCCCCCCCC1OCC(COC(=O)O[C@@H](C(=O)O[C@H]2C[C@@]3(O)[C@@H](OC(=O)c4ccccc4)[C@@H]4[C@]5(OC(C)=O)CO[C@@H]5C[C@H](O)[C@@]4(C)C(=O)[C@H](OC(C)=O)C(=C2C)C3(C)C)[C@@H](NC(=O)c2ccccc2)c2ccccc2)O1 (stereo partly specified) | 3.29% (active)
